SMILES strings stand for the structures. Several values for one entry are separate records, joined by “and”; a condition that tells them apart may be missing. Equal values may be shown once. Activity calls are given as the source filed them. Where a call stands in place of a potency, no number is given. Calls come from the whole dose curve; as a rule, active = well fitted curve in the direction sought with a large enough effect in the repeat runs; inconclusive = weak or mixed curves; inactive = flat fitted curve, though single readings scatter.
Tags give direction and shape of the fitted curve or compound fluorescence and quenching.

One assay can be described thus: qHTS assay to test for compound auto fluorescence at 590 nm (red) in HEK293 cells (AID 720679). Note: potency is the fitted concentration of half-maximal effect. To be noted: red autofluorescence 540/590 nm; series mostly up to 91.3 µM; fluorescence, % of fluorescent control: at the top concentration. The method in brief: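 Each well held 2,000 HEK293 cells in medium containing 10% dialyzed FBS. Following 4-5 hr attachment at 37C, 23 nL test compound or DMSO was added; plates sat overnight, and red fluorescence (540/590nm) was recorded.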
In general terms: qHTS replaces the single test concentration by a dilution series.
On to `O=CC(=O)c1ccccc1`, for which the “fluorescence, % of fluorescent control” value is 0.115% (inactive).

Regarding `CN[C@H]1CC[C@@H](c2ccc(Cl)c(Cl)c2)c2ccccc21`, the “fluorescence, % of fluorescent control” value is -1.19% [at 46 µM] (inactive).

`CCN(CC)C(=O)c1cccc(C)c1`: the Potency result was “inactive”.

As to `CCCCC(CC)C(=O)O` (configuration not stated), the Potency entry is “inactive”.

On to `CC(C)NCC(O)c1ccc(O)c(O)c1` (configuration not stated), for which the Potency entry is “inactive”.

With `O=C1OC2(c3ccccc31)c1cc(Br)c(O)c(Br)c1Oc1c2cc(Br)c(O)c1Br`, the Potency is 5.01 µM [fluorescent] (active) and 4.47 µM [fluorescent] (active) and 3.55 µM [fluorescent] (active).

For the compound `CC(=O)CCC(=O)O`, the Potency entry is “inactive”.

Regarding `COc1ccc(CN(CCN(C)C)c2ccccn2)cc1`, the Potency entry is “inactive”.

`CCN(Cc1c(F)cccc1Cl)c1c([N+](=O)[O-])cc(C(F)(F)F)cc1[N+](=O)[O-]`: the “fluorescence, % of fluorescent control” value was -0.16% (inactive).

Another assay is described as follows: qHTS assay to test for compound auto fluorescence at 535 nm (green) in HEK293 cells (AID 720680). Note: potency is the fitted concentration of half-maximal effect. To be noted: green autofluorescence 485/535 nm; series mostly up to 91.3 µM; fluorescence, % of fluorescein: at the top concentration.
Turning to `O=C1NC(=O)C(c2ccccc2)(c2ccccc2)N1`, the Potency result is “inactive”.

On to `O=c1[nH]cnc2c1ncn2[C@H]1CC[C@@H](CO)O1`, for which the Potency entry is “inactive”.

`C=C(C)C(=O)OCC(C)O` (configuration not stated): the Potency result was “inactive”.

With `CC(C)c1c(C(=O)Nc2ccccc2)c(-c2ccccc2)c(-c2ccc(F)cc2)n1CC[C@@H](O)C[C@@H](O)CC(=O)O`, the Potency entry was “inactive”.

Consider `O=C(Nc1ncc([N+](=O)[O-])s1)c1cccs1`, for which the “fluorescence, % of fluorescein” value was -0.0732% [at 46 µM] (inactive).

On to `CN1[C@@H]2CC(OC(=O)[C@H](CO)c3ccccc3)C[C@H]1[C@@H]1O[C@@H]12` (some centres not stated), for which the Potency result was “inactive”.

On to `C/C=C/C=C/C(=O)O`, for which the Potency result was “inactive”.

On to `C1=CC2C3C=CC(C3)C2C1` (configuration not stated), for which the “fluorescence, % of fluorescein” value is 0.0886% (inactive).

Regarding `CCCC[P+](CCCC)(CCCC)CCCC`, the Potency result was “inactive”.

As to `CN1CCC[C@H]1c1cccnc1`, the Potency result was “inactive”.

On to `C1CCC(C(CC2CCCCN2)C2CCCCC2)CC1` (configuration not stated), for which the “fluorescence, % of fluorescein” value was -0.0258% [at 46 µM] (inactive).

For `O=S1(=O)OC(c2ccc(O)cc2)(c2ccc(O)cc2)c2ccccc21`, the Potency entry was “inactive”.

With `Cc1ccc(S(=O)(=O)O)cc1`, the Potency result is “inactive”.

With `CC/C(=C(\c1ccccc1)c1ccc(OCCN(C)C)cc1)c1ccccc1`, the Potency result was “inactive”.

Regarding `CCCCCCc1ccc(O)cc1O`, the Potency entry was “inactive”.

Consider `O=C1NS(=O)(=O)c2ccccc21`, for which the Potency result was “inactive”.

For `COc1ccc2cc(S(=O)(=O)N[C@H](CC(=O)N[C@H](Cc3ccc(CN4[C@H](C)CCC[C@@H]4C)cc3)C(=O)N(C)C(C)C)c3ccc4c(c3)OCO4)ccc2c1`, the “fluorescence, % of fluorescein” value was -0.0963% (inactive).

Turning to `C=C1CC[C@H](O)C/C1=C\C=C1/CCC[C@]2(C)[C@@H]([C@H](C)CCCC(C)C)CC[C@@H]12`, the Potency result was “inactive”.

Regarding `F[B-](F)(F)F`, the Potency result was “inactive”.

With `CC(=O)CC(c1ccccc1)c1c(O)c2ccccc2oc1=O` (configuration not stated), the Potency entry was “inactive”.

As for `O=CC(=O)c1ccccc1`, the “fluorescence, % of fluorescein” value was -0.0516% (inactive).

Consider `CN[C@H]1CC[C@@H](c2ccc(Cl)c(Cl)c2)c2ccccc21`, for which the “fluorescence, % of fluorescein” value was -0.0114% [at 46 µM] (inactive).

Consider `CCN(CC)C(=O)c1cccc(C)c1`, for which the Potency result was “inactive”.

For `CCCCC(CC)C(=O)O` (configuration not stated), the Potency result is “inactive”.

Consider `CC(C)NCC(O)c1ccc(O)c(O)c1` (configuration not stated), for which the Potency entry is “inactive”.

Take `O=C1OC2(c3ccccc31)c1cc(Br)c(O)c(Br)c1Oc1c2cc(Br)c(O)c1Br`: the Potency is 11.2 µM [fluorescent] (active) and 28.2 µM [fluorescent] (active).

Turning to `CC(=O)CCC(=O)O`, the Potency result was “inactive”.

Consider `COc1ccc(CN(CCN(C)C)c2ccccn2)cc1`, for which the Potency result was “inactive”.

For the compound `CCN(Cc1c(F)cccc1Cl)c1c([N+](=O)[O-])cc(C(F)(F)F)cc1[N+](=O)[O-]`, the “fluorescence, % of fluorescein” value is -0.0133% (inactive).

A further assay is described as follows: qHTS assay to test for compound auto fluorescence at 460 nm (blue) in HEK293 cell free culture (AID 720681). As to conditions: cell-free medium, autofluorescence 405/460 nm (blue); series mostly up to 91.3 µM; fluorescence, % of fluorescent control: at the top concentration. The method in brief:
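Compounds were added to cell-free DMEM with 10% FBS and fluorescence read directly. The blue channel used 405 nm excitation and 460 nm emission, with triamterene as the reference fluorophore.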
As to `O=C1NC(=O)C(c2ccccc2)(c2ccccc2)N1`, the Potency result is “inactive”.

As for `O=c1[nH]cnc2c1ncn2[C@H]1CC[C@@H](CO)O1`, the Potency entry was “inactive”.

Take `C=C(C)C(=O)OCC(C)O` (configuration not stated): the Potency entry is “inactive”.

Regarding `CC(C)c1c(C(=O)Nc2ccccc2)c(-c2ccccc2)c(-c2ccc(F)cc2)n1CC[C@@H](O)C[C@@H](O)CC(=O)O`, the Potency result is “inactive”.

In the case of `O=C(Nc1ncc([N+](=O)[O-])s1)c1cccs1`, the “fluorescence, % of fluorescent control” value was 0.0013% [at 46 µM] (inactive).

Regarding `CN1[C@@H]2CC(OC(=O)[C@H](CO)c3ccccc3)C[C@H]1[C@@H]1O[C@@H]12` (some centres not stated), the Potency entry was “inactive”.

`C/C=C/C=C/C(=O)O`: the Potency result was “inactive”.

Consider `C1=CC2C3C=CC(C3)C2C1` (configuration not stated), for which the “fluorescence, % of fluorescent control” value was 2.26% (inactive).

Consider `CCCC[P+](CCCC)(CCCC)CCCC`, for which the Potency result was “inactive”.

For `CN1CCC[C@H]1c1cccnc1`, the Potency entry was “inactive”.

On to `C1CCC(C(CC2CCCCN2)C2CCCCC2)CC1` (configuration not stated), for which the “fluorescence, % of fluorescent control” value was -0.0954% [at 46 µM] (inactive).

Regarding `O=S1(=O)OC(c2ccc(O)cc2)(c2ccc(O)cc2)c2ccccc21`, the Potency result was “inactive”.

`Cc1ccc(S(=O)(=O)O)cc1`: the Potency entry is “inactive”.

As for `CC/C(=C(\c1ccccc1)c1ccc(OCCN(C)C)cc1)c1ccccc1`, the Potency entry is “inactive”.

Regarding `CCCCCCc1ccc(O)cc1O`, the Potency entry was “inactive”.

Consider `O=C1NS(=O)(=O)c2ccccc21`, for which the Potency entry was “inactive”.

`COc1ccc2cc(S(=O)(=O)N[C@H](CC(=O)N[C@H](Cc3ccc(CN4[C@H](C)CCC[C@@H]4C)cc3)C(=O)N(C)C(C)C)c3ccc4c(c3)OCO4)ccc2c1`: the “fluorescence, % of fluorescent control” value is -0.233% (inactive).

As for `C=C1CC[C@H](O)C/C1=C\C=C1/CCC[C@]2(C)[C@@H]([C@H](C)CCCC(C)C)CC[C@@H]12`, the Potency result was “inactive”.

Consider `F[B-](F)(F)F`, for which the Potency result was “inactive”.

`CC(=O)CC(c1ccccc1)c1c(O)c2ccccc2oc1=O` (configuration not stated): the Potency result is “inactive”.

With `O=CC(=O)c1ccccc1`, the “fluorescence, % of fluorescent control” value was -0.067% (inactive).

Consider `CN[C@H]1CC[C@@H](c2ccc(Cl)c(Cl)c2)c2ccccc21`, for which the “fluorescence, % of fluorescent control” value is 0.0587% [at 46 µM] (inactive).

`CCN(CC)C(=O)c1cccc(C)c1`: the Potency entry is “inactive”.

As to `CCCCC(CC)C(=O)O` (configuration not stated), the Potency result was “inactive”.

Take `CC(C)NCC(O)c1ccc(O)c(O)c1` (configuration not stated): the Potency entry was “inactive”.

Turning to `O=C1OC2(c3ccccc31)c1cc(Br)c(O)c(Br)c1Oc1c2cc(Br)c(O)c1Br`, the Potency entry is “inactive”.

For `CC(=O)CCC(=O)O`, the Potency entry was “inactive”.

Regarding `COc1ccc(CN(CCN(C)C)c2ccccn2)cc1`, the Potency entry is “inactive”.

`CCN(Cc1c(F)cccc1Cl)c1c([N+](=O)[O-])cc(C(F)(F)F)cc1[N+](=O)[O-]`: the “fluorescence, % of fluorescent control” value is -0.343% (inactive).

The record behind these values is PubChem BioAssay (Tox21).
